Test [1] is described as follows: Nuclear factor erythroid 2-related factor 2/antioxidant responsive element (Nrf2/ARE) small molecule agonists: qHTS cell viability counter screen in human keratinocytes (AID 1919968; active = well fitted curve in the direction sought with a large enough effect in the repeat runs; an effect the other way counts as inactive or inconclusive; also: nearly all actives have a fitted effect of over 55% in size). An outline of the steps:
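HaCaT ARE reporter line, 1,500 cells/well; 5 h settle, 37 C/5% CO2; cpd in DMSO pinned; 23 h exposure; CellTiter-Fluor, 1 h; fluorescence.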
In general terms: Quantitative high-throughput screening tests each substance at several concentrations.

Test [2] is described as follows: Nuclear factor erythroid 2-related factor 2/antioxidant responsive element (Nrf2/ARE) small molecule agonists: luciferase reporter gene qHTS assay in human keratinocytes (AID 1919969; also: nearly all actives have a fitted effect of over 35% in size; also: potency is read from the fitted curve at half-maximal effect). (In general: A reporter such as luciferase makes a cellular process visible.)
Test [3] has as its target Gonadotropin-releasing hormone receptor (Homo sapiens) (UniProt P30968). Nature of the test: Human gonadotropin-releasing hormone receptor (GnRHR) small molecule agonists, calcium flux assay in GnRHR-HEK293 cells (AID 1920063). Also: nearly all actives have a fitted effect of over 35% in size. An outline of the steps: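 GnRHR-HEK293, 1500 cells/well, 18 h 37 C/5% CO2; Ca dye 1 h 37 C; cpd pinned (DMSO), agonist mode; kinetic FL 480/540, 3 min, 1 s reads; 15 conc, n=3.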
A general note: A change in cytosolic calcium serves as a functional read-out for many receptors and channels.

The target of test [4] is KiSS-1 receptor (Homo sapiens) (UniProt Q969F8). Kind of test: Human kisspeptin (KISS1R) small molecule agonists, calcium flux assay in KISS1R-HEK293 cells (AID 1920064; active = well fitted curve in the direction sought with a large enough effect in the repeat runs; an effect the other way counts as inactive or inconclusive). In outline:
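Stable human KISS1R HEK293 line; 18 h plating, 37 C/5% CO2; calcium dye 1 h 37 C; compound pin transfer; kinetic fluorescence Ex/Em 480/540, 3 min.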

Test [5] is described as follows: G protein-coupled receptor (GPCR) small molecule agonists, calcium flux assay: HEK293 wild type cell line counter screen (AID 1920065). In outline: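 Kinetic fluorescence at Ex/Em 480/540, recorded every second over 3 min, served as the read-out after compound addition. Each compound was tested at 15 concentrations in triplicate on cells pre-loaded with calcium dye for 1 h.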

Test [6] is described as follows: p53 small molecule agonists, cell-based qHTS assay with rat liver microsomes: qHTS cell viability counter screen (AID 1963580). Also: nearly all actives have a fitted effect of over 45% in size. In outline:
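Viability is assessed in parallel with the p53 reporter read: HCT-116 p53RE-bla cells receive compounds plus rat microsomes and NADPH (0.5 mg/mL final apiece), incubate 16 h at 37 C, and then CellTiter-Glo luminescence is recorded.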

Test [7] is described as follows: p53 small molecule agonists, cell-based qHTS assay: qHTS cell viability counter screen (AID 1963581). Also: nearly all actives have a fitted effect of over 45% in size. An outline of the steps:
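HCT-116 p53RE-bla cells, 4,000/well, plated 5 h before compound pin transfer; 16 h at 37 C; bla substrate 2 h RT; then CellTiter-Glo, 30 min RT, luminescence.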

Test [8] deals with 5-hydroxytryptamine receptor 2A (Homo sapiens) (UniProt P28223). Kind of test: 5-hydroxytryptamine receptor 2A (HTR2A) small molecule antagonists, cell-based qHTS assay (AID 1963586). Also: nearly all actives have a fitted effect of over 45% in size. Also: potency is read from the fitted curve at half-maximal effect. In outline: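 Antagonist-mode intracellular calcium assay: DOI (4 nM) added after 5 min compound pre-incubation at room temperature to dye-loaded HTR2A-CHO cells. Fluorescence followed for 3 min, sampled every second.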

For test [9] the target is unchanged. Nature of the test: 5-hydroxytryptamine receptor 2A (HTR2A) small molecule agonists, cell-based qHTS assay (AID 1963587). Also: nearly all actives have a fitted effect of over 30% in size. Also: potency is read from the fitted curve at half-maximal effect. An outline of the steps:
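CHO cells stably expressing human HTR2A, plated 18 h, loaded with calcium dye 1 h at 37 C. Agonist mode: compounds added and intracellular calcium fluorescence recorded kinetically for 2 min at 1 sec intervals.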

Test [10] deals with Muscarinic acetylcholine receptor M1 (Homo sapiens) (UniProt P11229). Kind of test: Cholinergic receptor muscarinic 1 (CHRM1) small molecule antagonists, cell-based qHTS assay (AID 1963588). Also: nearly all actives have a fitted effect of over 40% in size. Also: potency is read from the fitted curve at half-maximal effect. In outline: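 CHRM1-CHO calcium-flux assay, antagonist mode. Cells were seeded 18 h, dye-loaded 1 h at 37 C and given compound for 5 min at RT, then acetylcholine was added at 50nM. FDSS fluorescence was read 3 min; 15 concentrations, three runs.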

The target is the same in test [11]. Nature of the test: Cholinergic receptor muscarinic 1 (CHRM1) small molecule agonists, cell-based qHTS assay (AID 1963589). Also: nearly all actives have a fitted effect of over 35% in size. In outline: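 Human M1 in stable CHO line; 18 h plating, 1 h dye load 37 C; cpd added (agonist mode); Ca2+ fluorescence kinetic read, 1 s intervals; 15 conc, 3 runs.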
Test [12] in a line: cAMP Responsive Elements (CRE) small molecule agonists, cell-based qHTS assay (AID 1963590). An outline of the steps:
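HEK 293T CRE-bla, 2,000 cells/well, 18 h preincubation 37 C/5% CO2; cpds (DMSO) pinned, 3 h; LiveBLAzer B/G FRET substrate, 2 h RT.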

The nature of test [13]: cAMP Responsive Elements (CRE) small molecule antagonists, cell-based qHTS assay (AID 1963591; active = well fitted inhibition curve with a large enough effect in the signal ratio in the repeat runs, not every such curve was filed as active; the % refers to the signal ratio). An outline of the steps: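 Beta-lactamase reporter read by FRET substrate (LiveBLAzer B/G) after 2 h at room temperature. CRE-bla HEK293T cells had received compound plus 0.25 uM (final) NKH477 for 3 h at 37 °C.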
The target of test [14] is Beta-2 adrenergic receptor (Homo sapiens) (UniProt P07550). Nature of the test: Adrenergic beta2 receptor (ADRB2) small molecule antagonists, cell-based qHTS assay (AID 1963592). Also: nearly all actives have a fitted effect of over 50% in size. Also: potency is read from the fitted curve at half-maximal effect. An outline of the steps: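 Cells (CHO, stable ADRB2 overexpression) incubated 18-20hr at 37C; compounds added from DMSO; agonist mix (1nM isoproterenol, 100uM IBMX, 25uM Ro-20-1724) added; 0.5hr RT; d2-cAMP and anti-cAMP-cryptate added; 1hr RT; 665/615 nm read.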

The target in test [15] is D(2) dopamine receptor (Homo sapiens) (UniProt P14416). Nature of the test: Dopamine D2 receptor (DRD2) small molecule agonists, cell-based qHTS assay (AID 1963594). Also: nearly all actives have a fitted effect of over 35% in size. In outline: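 HEK293 cells stably expressing human DRD2, pre-treated with PDE inhibitor Ro20-1724 (0.1 mM final) and compound 10 min at room temperature, then stimulated with NKH477 (200nM […]) for 30 min. cAMP read by HTRF (665/620 nm).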

The target in test [16] is Beta-2 adrenergic receptor (Homo sapiens) (UniProt P07550). Kind of test: Adrenergic beta2 receptor (ADRB2) small molecule agonists, cell-based qHTS assay (AID 1963593).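 Also: CHO cells stably overexpressing human ADRB2.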 In outline: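 CHO cells stably over-expressing ADRB2 were plated overnight at 37C, then dosed with compounds plus a stimulation mix containing 100uM IBMX and 25uM Ro-20-1724 for 0.5hr at room temperature. cAMP was measured by HTRF competition, 1hr.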

Test [17] has as its target D(2) dopamine receptor (Homo sapiens) (UniProt P14416). Nature of the test: Dopamine D2 receptor (DRD2) small molecule antagonists, cell-based qHTS assay (AID 1963595; active = well fitted inhibition curve with a large enough effect in the signal ratio in the repeat runs, with a control signal flat; the % refers to the signal ratio; also: potency is read from the fitted curve at half-maximal effect). In outline:
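HTRF cAMP read-out at 665 and 620 nm emission (340 nm excitation). Antagonist mode: compounds were tested against 12 nM quinpirole in DRD2-HEK293 cells, with 200 nM NKH477 raising cAMP and 0.1 mM Ro20-1724 blocking its breakdown.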

The nature of test [18]: p53 small molecule agonists, cell-based qHTS assay with human liver microsomes: qHTS cell viability counter screen (AID 1963579). Also: nearly all actives have a fitted effect of over 45% in size. In outline:
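Metabolically activated exposure: compounds, human liver microsomes and NADPH (0.5 mg/mL final apiece) were added to p53RE-bla cells seeded 5 h earlier, left 16 h at 37 C, and then assessed for viability by CellTiter-Glo luminescence.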

Values without a mark were called inactive. Results filed as inconclusive are left out. Calls of active or inactive are those of the source. Unless noted, calls follow the shape of the full dose curve.

Chain of D(2) dopamine receptor (Homo sapiens) (P14416 whole entry, looked up): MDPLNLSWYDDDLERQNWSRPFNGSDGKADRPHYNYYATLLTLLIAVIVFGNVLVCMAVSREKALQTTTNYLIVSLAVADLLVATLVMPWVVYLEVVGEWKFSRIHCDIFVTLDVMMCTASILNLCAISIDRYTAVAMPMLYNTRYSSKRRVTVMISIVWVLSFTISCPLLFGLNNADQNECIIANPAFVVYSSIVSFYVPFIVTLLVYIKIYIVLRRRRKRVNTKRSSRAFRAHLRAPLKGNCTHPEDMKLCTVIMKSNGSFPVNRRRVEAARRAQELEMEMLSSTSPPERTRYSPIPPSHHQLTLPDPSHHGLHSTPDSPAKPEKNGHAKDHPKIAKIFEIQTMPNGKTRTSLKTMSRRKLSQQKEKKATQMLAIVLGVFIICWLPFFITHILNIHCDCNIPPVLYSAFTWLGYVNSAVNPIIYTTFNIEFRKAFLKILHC
Chain of Gonadotropin-releasing hormone receptor (Homo sapiens) (P30968 whole entry, looked up): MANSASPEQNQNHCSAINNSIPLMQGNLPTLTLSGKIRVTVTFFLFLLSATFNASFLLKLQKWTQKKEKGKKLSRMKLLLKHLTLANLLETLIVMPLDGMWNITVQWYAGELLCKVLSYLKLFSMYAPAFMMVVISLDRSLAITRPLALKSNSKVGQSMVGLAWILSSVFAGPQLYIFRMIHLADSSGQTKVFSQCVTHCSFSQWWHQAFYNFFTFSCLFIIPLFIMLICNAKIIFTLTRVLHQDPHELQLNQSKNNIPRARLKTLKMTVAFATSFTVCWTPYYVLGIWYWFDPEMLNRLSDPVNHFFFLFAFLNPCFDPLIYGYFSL
Chain of Muscarinic acetylcholine receptor M1 (Homo sapiens) (P11229 whole entry, looked up): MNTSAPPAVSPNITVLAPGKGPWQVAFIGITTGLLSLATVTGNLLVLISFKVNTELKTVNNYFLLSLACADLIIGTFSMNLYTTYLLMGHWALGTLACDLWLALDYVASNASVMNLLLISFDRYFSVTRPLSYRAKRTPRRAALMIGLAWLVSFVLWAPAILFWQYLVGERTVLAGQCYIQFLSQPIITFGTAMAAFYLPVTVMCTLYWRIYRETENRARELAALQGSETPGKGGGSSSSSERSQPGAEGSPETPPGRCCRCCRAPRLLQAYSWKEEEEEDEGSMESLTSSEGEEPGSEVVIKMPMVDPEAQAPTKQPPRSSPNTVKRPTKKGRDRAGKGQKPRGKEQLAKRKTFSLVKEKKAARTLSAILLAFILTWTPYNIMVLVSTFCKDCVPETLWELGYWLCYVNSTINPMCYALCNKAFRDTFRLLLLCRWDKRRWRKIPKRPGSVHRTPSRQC
Chain of KiSS-1 receptor (Homo sapiens) (Q969F8 whole entry, looked up): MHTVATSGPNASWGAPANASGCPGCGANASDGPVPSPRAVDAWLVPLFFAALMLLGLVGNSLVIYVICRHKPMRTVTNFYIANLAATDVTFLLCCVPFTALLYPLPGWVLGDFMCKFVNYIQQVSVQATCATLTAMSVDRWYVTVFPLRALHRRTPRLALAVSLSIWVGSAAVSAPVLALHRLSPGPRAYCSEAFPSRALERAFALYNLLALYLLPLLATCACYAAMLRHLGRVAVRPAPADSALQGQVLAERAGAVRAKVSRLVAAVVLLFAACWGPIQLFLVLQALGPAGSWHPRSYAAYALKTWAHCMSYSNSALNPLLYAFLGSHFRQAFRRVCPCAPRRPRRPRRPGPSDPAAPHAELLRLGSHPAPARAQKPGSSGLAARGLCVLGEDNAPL
Chain of 5-hydroxytryptamine receptor 2A (Homo sapiens) (P28223 whole entry, looked up): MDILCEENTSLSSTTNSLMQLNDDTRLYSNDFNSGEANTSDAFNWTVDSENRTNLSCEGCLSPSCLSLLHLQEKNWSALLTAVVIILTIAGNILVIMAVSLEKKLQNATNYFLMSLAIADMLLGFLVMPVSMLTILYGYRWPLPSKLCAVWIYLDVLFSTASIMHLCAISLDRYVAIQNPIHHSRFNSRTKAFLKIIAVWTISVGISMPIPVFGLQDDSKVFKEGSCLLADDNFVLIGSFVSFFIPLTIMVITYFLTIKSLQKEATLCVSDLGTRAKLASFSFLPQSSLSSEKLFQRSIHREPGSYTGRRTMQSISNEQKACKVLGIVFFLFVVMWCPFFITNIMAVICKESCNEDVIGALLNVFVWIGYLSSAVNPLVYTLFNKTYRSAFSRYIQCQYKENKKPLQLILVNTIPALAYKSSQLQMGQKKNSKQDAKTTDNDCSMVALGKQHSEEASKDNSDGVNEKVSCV
Chain of Beta-2 adrenergic receptor (Homo sapiens) (P07550 whole entry, looked up): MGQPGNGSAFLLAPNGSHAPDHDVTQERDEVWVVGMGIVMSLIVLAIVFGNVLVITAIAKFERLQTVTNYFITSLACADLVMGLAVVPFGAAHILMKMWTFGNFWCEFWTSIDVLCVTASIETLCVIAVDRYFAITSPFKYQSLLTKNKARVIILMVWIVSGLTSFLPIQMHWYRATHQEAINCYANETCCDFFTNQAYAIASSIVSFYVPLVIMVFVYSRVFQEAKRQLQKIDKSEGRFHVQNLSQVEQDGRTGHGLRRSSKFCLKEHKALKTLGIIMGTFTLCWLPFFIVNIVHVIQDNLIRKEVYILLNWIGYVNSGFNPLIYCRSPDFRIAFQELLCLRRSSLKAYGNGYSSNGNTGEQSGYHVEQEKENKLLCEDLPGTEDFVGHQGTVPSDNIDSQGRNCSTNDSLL

Turning to `Oc1ccccc1F`, the Potency entry in test [1], in test [2], in [3], in [4], in test [5] and in [6] was “inactive” throughout. Further, the Potency entry in [7], in test [8], in test [9], in test [10], in [11] and in test [12] was “inactive” each time. Besides, the Potency entry in test [13], in [14] and in test [15] was “inactive” each time.

With `O=C(O)c1ccccc1-c1ccc(C(F)(F)F)cc1`, the Potency result in test [1], in test [2], in test [3], in test [4], in test [5] and in [6] was “inactive” throughout. Also, the Potency result in [7], in test [8], in test [9], in test [10], in test [11] and in test [12] was “inactive” each time. Further, the Potency entry in [13], in [14], in [16] and in [17] was “inactive” in each case.

Turning to `CN1CCC(=C2c3ccccc3Sc3ccccc32)CC1`, the Potency entry in test [1], in test [2], in test [3], in [4], in test [5] and in test [6] was “inactive” each time. Also, the Potency result in test [7], in test [12], in test [13] and in test [15] was “inactive” throughout.

As for `CN1C(C(=O)Nc2ccccn2)=C(O)c2sccc2S1(=O)=O`, the Potency result in [1], in [2], in test [3], in test [4], in [5] and in test [6] was “inactive” each time. Besides, the Potency entry in [7], in test [12], in test [13], in test [14], in test [16] and in test [15] was “inactive” in each case. Also, the Potency result in [17] was “inactive”.

Consider `NC(=O)c1c(Cl)cccc1Cl`, for which the Potency result in [1], in [2], in test [3], in test [4], in test [5] and in test [6] was “inactive” throughout. For the same compound, the Potency entry in [7], in test [8], in test [9], in test [10], in test [11] and in test [12] was “inactive” in each case. For the same compound, the Potency result in test [16], in test [15] and in [17] was “inactive” throughout.

As to `CCCCCOC(=O)COc1cc(N2C(=O)C3=C(CCCC3)C2=O)c(F)cc1Cl`, the Potency result in test [1], in [3], in test [4], in [5], in [18] and in [8] was “inactive” each time. The Potency entry in test [9], in [11], in [15] and in test [17] was “inactive” each time. The Potency in test [2] was 61.1 µM (active).

As for `CO[C@]12C[C@@H](COC(=O)c3cncc(Br)c3)CN(C)[C@@H]1Cc1cn(C)c3cccc2c13`, the Potency entry in test [1], in [2], in test [3], in test [4], in test [5] and in test [6] was “inactive” each time. Also, the Potency entry in [7], in [11], in test [12], in test [13] and in [15] was “inactive” in each case. In addition, the Potency is 0.0729 µM (active) in test [8]; 0.0849 µM (active) in test [9]; 8.18 µM (active) in [10]; 13.3 µM (active) in test [14]; 26.6 µM (active) in test [17].

For `COC(=O)C(C)=O`, the Potency entry in [1], in [2], in [3], in [4], in [5] and in test [6] was “inactive” each time. Besides, the Potency result in test [7], in [8], in test [11], in [12], in test [13] and in test [14] was “inactive” in each case. Besides, the Potency result in [15] and in [17] was “inactive” each time.

For the compound `S=C([S-])NCCNC(=S)[S-].S=C([S-])NCCNC(=S)[S-].[Mn+2].[Zn+2]`, the Potency result in test [1], in test [2], in test [3], in [4], in [5] and in test [6] was “inactive” in each case. For the same compound, the Potency entry in test [7], in [8], in test [9], in test [11], in test [12] and in test [14] was “inactive” each time. The Potency entry in [15] was “inactive”.

(Values after PubChem BioAssay (Tox21).)
